SUMO Mot1 rescue = SUMOylation pathway inhibition by Mot1-301 growth rescue | S. cerevisiae Mot1-301 growth rescue, ATP luminescence, 38.5C; percent above DMSO median, 100 means doubled | actives 1% (n = 320,000) | growth rescue, % at 18.8 µM;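 active = every valid replicate shows activation above 250% relative to neutral control wells; inactive = the rest, any valid replicate at or below 250%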
CHT inh = inhibits the human high affinity choline transporter. B-score at 10 µM. CHT-expressing cells, membrane potential dye, choline response; stronger effect = lower value. actives 0.86% (n = 310,000). Q9GZV3;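 active = B-score over 3 SD under the library average, and starting fluorescence ratio not unusually high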;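 note: choline stimulus applied at its EC90 after an EC20 pre-addition; B-score computed on integrated fluorescence ratio after choline addition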
MEKK3 PB1 HTS = modulators (inhibitors or enhancers) of MEK5 binding to human MEKK3 PB1 domain | binding response (% of control), % at 10 µM | bead-based flow cytometry, Alexa488-MEK5 binding to MEKK3; actives lie on both sides; 0 = blocked by unlabeled MEK5, 100 = vehicle | actives 1.4% (n = 290,000);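 active = binding response more than 3 SD above or below the average of its plate-row segment, actives on both sides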;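 note: Alexa488 bead fluorescence after subtracting the streptavidin-only scavenger bead signal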
Target sequence (Q99759 whole entry, looked up, the tested form may be a part): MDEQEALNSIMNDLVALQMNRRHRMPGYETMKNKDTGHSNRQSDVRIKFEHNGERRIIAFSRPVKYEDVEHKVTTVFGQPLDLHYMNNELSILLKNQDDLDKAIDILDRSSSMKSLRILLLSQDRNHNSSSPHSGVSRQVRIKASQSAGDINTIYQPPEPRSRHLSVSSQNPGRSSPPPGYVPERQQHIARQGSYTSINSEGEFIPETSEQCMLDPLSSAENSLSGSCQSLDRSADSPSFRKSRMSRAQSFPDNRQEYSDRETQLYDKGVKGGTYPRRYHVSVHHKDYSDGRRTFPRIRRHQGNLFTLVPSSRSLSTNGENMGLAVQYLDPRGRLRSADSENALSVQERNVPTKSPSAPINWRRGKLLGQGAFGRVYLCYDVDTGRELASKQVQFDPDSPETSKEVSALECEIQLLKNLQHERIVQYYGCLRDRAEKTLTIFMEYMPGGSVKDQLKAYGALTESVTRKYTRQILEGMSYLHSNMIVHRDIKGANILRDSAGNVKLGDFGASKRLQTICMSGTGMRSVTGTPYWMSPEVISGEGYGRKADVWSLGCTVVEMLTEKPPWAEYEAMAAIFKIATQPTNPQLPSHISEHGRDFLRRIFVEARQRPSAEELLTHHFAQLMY
MEKK2 WT-MEK5 = raises or lowers MEK5 binding to wildtype human MEKK2 PB1 domain. bead flow cytometry, Alexa488-MEK5 binding to MEKK2 WT; actives lie on both sides. Q9Y2U5. actives 1.1% (n = 290,000). binding response (% of control), % at 10 µM; in the data active = binding response below about 67% or above about 130%
MEKK2 mut-MEK5 = signal of MEK5 binding to mutant human MEKK2 PB1 domain; bead flow cytometry, Alexa488-MEK5 binding to MEKK2 mutant; percent response, % at 10 µM; actives 0.35% (n = 290,000); AID 1530; in the data active = percent response above about 24%, passing the limit was not always enough
CHT PAM = human CHT allosteric activation | AID 488977 | CHT-expressing cells, membrane potential dye, choline EC20; stronger effect = higher value; LV-AA mutant CHT in HEK293 cells | actives 0.49% (n = 310,000) | Q9GZV3 | B-score at 10 µM;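 active = initial fluorescence not abnormally high and integrated response B-score, plate-corrected, over 3 SD above library mean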
CHT block conf = confirmation of human choline transporter CHT inhibitors. CHT activity remaining % of control (stronger effect = lower value), % at 10 µM. actives 70% (n = 2,400). CHT-expressing cells, choline membrane potential dye; LV-to-AA substituted CHT, HEK293 cells. shares compounds with CHT inh;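 active = choline transporter activity left, mean of duplicates at 10 µM, below buffer-only control mean minus 3 SD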;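 note: depolarization triggered by choline at its EC90 following an EC20 pre-addition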
HEK293 MPD ctr = activity in parental HEK293 cells lacking CHT. shares compounds with CHT inh. membrane potential dye, choline response; active = decrease or increase beyond buffer ±3SD. membrane potential ratio readout (active if shifted either direction beyond buffer ±3SD; no single direction) at 10 µM. actives 4% (n = 2,400). AID 493222;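 note: parental cells lack the transporter so any hit is non-specific; ratio is peak minus trough fluorescence over baseline after EC90 choline challenge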
Numbers stand for hits; i = inactive; nt = no result given. Compounds with a hit are over-represented: about 4.1% of the library has one in this group of screens.

SMILES	SUMO Mot1 rescue	CHT inh	MEKK3 PB1 HTS	MEKK2 WT-MEK5	MEKK2 mut-MEK5	CHT PAM	CHT block conf	HEK293 MPD ctr
Cc1cc(C(=O)CSc2n[nH]c(N)n2)c(C)n1-c1cc(F)ccc1F	i	-7.1	i	i	i	i	52%	i
CN(c1ccccc1)S(=O)(=O)c1cccc2ccccc12	i	i	i	i	i	i	nt	nt
O=C(NCc1nc(-c2ccccc2)cs1)c1ccccc1	i	-6.5	i	i	i	i	71%	i
CCc1cc(C(=O)NNC(=S)NC2CCCCC2)cs1	i	i	i	i	i	i	nt	nt
NC(N)=Nc1nc(C2COc3ccccc3O2)cs1 (configuration not stated)	i	-8.8	i	i	i	i	46%	i
Cc1cc(C)c(C#N)c(SCS(=O)Cc2ccccc2)n1 (configuration not stated)	i	-5.9	i	i	i	i	i	i
CC1CCN(CCC(=O)N/N=C/c2ccc([N+](=O)[O-])cc2)CC1	i	i	i	i	i	i	nt	nt
COc1cccc(C(=O)C(C#N)=C(SC)SC)c1	i	-5.8	i	i	i	i	36%	i
COc1cc2c(cc1OC)-c1cc(Nc3ccccc3)nc(=O)n1CC2	i	i	i	i	i	i	nt	nt
Cn1ncc(Br)c1NC(=O)Nc1ccccc1	i	i	i	i	i	i	nt	nt
CC(C)COc1nc2ccccc2nc1N1CCN(C)CC1	i	-5.99	i	i	i	i	41.1%	i
CCCN1CCC(NC(=O)Nc2cc(Cl)ccc2OC)CC1	i	i	i	i	i	i	nt	nt
O=C(NC(c1ccccc1)c1ccccc1)c1ccc(Br)o1	i	i	i	i	i	i	nt	nt
CC1(C)CC2CC(C)(CN2c2ncnc3ccccc23)C1 (configuration not stated)	i	-5.1	i	i	i	i	48%	i
CC(/C=C1\SC(=O)N(CCCC(=O)O)C1=O)=C\c1ccccc1	i	-5	i	i	i	i	64%	i
CC1CCc2c(sc(NC(=O)CSc3ncnc4c3cnn4-c3ccccc3Cl)c2C#N)C1 (configuration not stated)	i	i	i	i	i	i	nt	nt
COc1ccc(C(C(=O)NCC2CCCO2)N(C(=O)c2snc(C(N)=O)c2N)c2ccc(C)cc2)cc1OC (configuration not stated)	nt	nt	i	i	i	nt	nt	nt
COc1ccc(C(=O)NCCOC(C)C)cc1OC1CCN(C(C)=O)CC1	i	i	i	i	i	i	nt	nt
Cc1ccc(S(=O)(=O)NC(C)C(=O)Nc2ccc3c(c2)OCO3)cc1 (configuration not stated)	i	-9	i	i	i	i	i	i
COc1ccc(CN(CC(=O)NCc2ccc(F)cc2)C(=O)c2ccco2)cc1	i	i	i	i	i	i	nt	nt
COc1ccccc1N1C(=O)c2cccc3c(C(=O)O)ccc(c23)C1=O	i	i	i	i	i	i	nt	nt
Cc1nc([N+](=O)[O-])c(Br)n1Cc1ccccc1	i	-9.97	i	i	i	i	60.7%	i
Cc1csc2c(N3CCN(C(=S)Nc4ccc(C(F)(F)F)cc4)CC3)ncnc12	i	-6.2	i	i	i	i	55%	i
CCn1nc(C)c(C2C(C#N)=C(N)OC3=C2C(=O)CCC3)c1C (configuration not stated)	i	i	i	i	i	i	nt	nt
O=C(O)c1cnn(-c2nc(-c3cccc([N+](=O)[O-])c3)cs2)c1C(F)(F)F	i	-6	i	i	i	i	66%	i
O=C(NNC1=C(C(=O)C(F)(F)F)CCC1)c1ccccc1O	i	-6.5	i	i	i	i	31%	i

Bioassay records (PubChem)
